Calls of active or inactive are those of the source.
Legend:
Albumin (Bos taurus) = Albumin (Bos taurus) (UniProt P02769); test: bovine serum albumin binders on microarray, profiling panel, artefact control for SMM control protein annotation, biochemical, small-molecule microarray, Alexa647 label, 635/667 nm fluorescence (AID 1118); conditions: BSA-A647 binding, fluorescence 635 nm, higher = more signal;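 further: score merges 667 nm emission intensity and signal-to-noise per printed compound spot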
[1] = small-molecule microarray binders of probe aXIP, primary screen, biochemical, NeuroSMM set, 635/667 nm fluorescence (AID 1119); conditions: higher = more signal, called active from +8 up or from −8 down;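 further: probe is the protein aXip251-270 applied at 1 µg/mL to compound-printed slides; binding of probe to printed compounds measured as 667 nm fluorescence plus signal to noise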
[2] = small-molecule binders of probe aNOTCH3, primary screen, biochemical, small-molecule microarray, 635/667 nm fluorescence (AID 1120); conditions: higher = more signal;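 further: probe is a biotin-tagged antibody raised against NOTCH3 rather than NOTCH3 protein; score merges spot fluorescence near 667 nm with spot signal to noise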
[3] = small-molecule binders of probe aNOTCH2, primary screen, biochemical, small-molecule microarray, 635/667 nm fluorescence (AID 1121); conditions: higher = more signal;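 further: score merges feature fluorescence read at 667 nm with its signal to noise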
[4] = target: Carbonic anhydrase 2 (Homo sapiens) (UniProt P00918); test: CAII small-molecule binders, profiling panel, biochemical, small-molecule microarray, Alexa647-labelled CAII (AID 1122); conditions: CAII-A647 binding fluorescence, higher = more signal
[5] = COS7 lysate on small-molecule microarray, probe aHis, 635 nm (AID 1123); conditions: COS7 cell lysate, fluorescence, higher = more signal;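 further: z-score combines 667nm fluorescence intensity with signal-to-noise per printed compound spot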
[6] = compound binding in COS7 lysate, probe aLAP1, primary screen, cell lysate, small-molecule microarray (AID 1124); conditions: probe aLAP1, fluorescence, higher = more signal;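 further: lysate comes from COS7 cells expressing LAP1 and is applied at 0.3 µg/mL; score merges spot fluorescence near 667 nm with signal-to-noise over triplicate slides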
Sam68 (KHDRBS1) = test: Sam68 small-molecule binders, primary screen, biochemical, small-molecule microarray, 635 nm fluorescence (AID 1125); conditions: small-molecule microarray binding, higher = more signal;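 further: score merges 667 nm channel intensity with signal to noise over triplicate slides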
[7] = system: Chordin-like protein 2 (CHRDL2); test: CHRDL2 small-molecule binders, primary screen, biochemical, small-molecule microarray, 635 nm fluorescence (AID 1126); conditions: small-molecule microarray binding, fluorescence 635 nm; higher = more signal;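 further: printed compound slides probed with Chrdl2 protein at 4 µg/mL for 1 h at 4 C; score merges 667 nm emission intensity with signal to noise over three replicate slides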
[8] = target: Concanavalin-A (Canavalia ensiformis) (UniProt P02866); test: ConA small-molecule binders, primary screen, artefact control for SMM control protein annotation, biochemical, small-molecule microarray, Alexa647 label, 635 nm (AID 1127); conditions: ConA-A647 binding fluorescence, higher = more signal;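 further: z combines 667 nm emission intensity with signal-to-noise across three replicate slides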
[9] = anti-His antibody binders, primary screen, artefact control for SMM control protein annotation, biochemical, small-molecule microarray, 635 nm fluorescence (AID 1128); conditions: anti-His Alexa647 antibody binding, higher = more signal;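 further: score merges feature fluorescence with signal-to-noise for each printed compound spot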
[10] = system: Human papillomavirus type 1a E7 protein (residues 1-88); test: HPV1a E7 small-molecule binders, primary screen, biochemical, small-molecule microarray, residues 1-88, 635 nm (AID 1129); conditions: small-molecule microarray binding, fluorescence 635 nm; higher = more signal
[11] = target: Focal adhesion kinase 1 (Homo sapiens) (UniProt Q05397); test: small-molecule microarray binders of FAK, primary screen, biochemical, 635/667 nm fluorescence, BSA, DTT (AID 1130); conditions: PTK2 binding, 635 nm fluorescence, higher = more signal;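 further: composite of spot emission at 667 nm and signal to noise over triplicate slides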
[12] = system: Fibrinogen (Alexa647-labelled); test: fibrinogen binders on compound microarrays, profiling panel, artefact control for SMM control-protein annotation, biochemical, small-molecule microarray, 635/667 nm fluorescence (AID 1131); conditions: fibrinogen-A647 binding fluorescence, higher = more signal;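 further: z-score merges 667 nm fluorescence with per-spot signal-to-noise over triplicate slides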
[13] = target: Follistatin (Homo sapiens) (UniProt P19883); test: follistatin binders on small-molecule microarrays, primary screen, biochemical, small-molecule microarray, 635/667 nm fluorescence (AID 1132); conditions: FST binding, 635 nm fluorescence, higher = more signal
[14] = target: Fibroblast growth factor 2 (Homo sapiens) (UniProt P09038); test: FGF2 binders on small-molecule microarrays, primary screen, biochemical, small-molecule microarray, 635/667 nm fluorescence (AID 1133); conditions: small-molecule microarray binding, FGF2, fluorescence 635/667; higher = more signal
[15] = mitochondrial membrane potential change in A549 cells, profiling panel, cell-based, JC-1 fluorescence, basal, 24 h, 100 nL (AID 1138); conditions: higher = more signal;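 further: A549 lung adenocarcinoma cells under basal conditions with no added stimulus; test concentration not given here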
Lefty1 = Lefty1 binders on small-molecule microarrays, primary screen, biochemical, small-molecule microarray, 635/667 nm fluorescence (AID 1139); conditions: small-molecule microarray binding, fluorescence 635/667; higher = more signal
[16] = system: wheat germ agglutinin (Triticum aestivum), Alexa647-labelled; test: wheat germ agglutinin binders on compound microarrays, profiling panel, artefact control for SMM control-protein annotation, biochemical, small-molecule microarray, 635/667 nm fluorescence (AID 1140); conditions: WGA-A647 binding, 635 nm fluorescence, higher = more signal;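 further: score merges 667 nm feature emission with signal to noise over triplicate slides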
[17] = target: Luciferin 4-monooxygenase (Photinus pyralis) (UniProt P08659); test: firefly luciferase enzyme inhibitors, primary screen, biochemical, luminescence, purified enzyme, 2006 set (AID 1141); conditions: SteadyGlo luminescence, 30 min, higher = more signal, called active from +8 up or from −8 down;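 further: cell-free assay with purified firefly luciferase at 100 ng per well in PBS; test concentration not given here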
Chain of Luciferin 4-monooxygenase (Photinus pyralis) (P08659 whole entry, looked up): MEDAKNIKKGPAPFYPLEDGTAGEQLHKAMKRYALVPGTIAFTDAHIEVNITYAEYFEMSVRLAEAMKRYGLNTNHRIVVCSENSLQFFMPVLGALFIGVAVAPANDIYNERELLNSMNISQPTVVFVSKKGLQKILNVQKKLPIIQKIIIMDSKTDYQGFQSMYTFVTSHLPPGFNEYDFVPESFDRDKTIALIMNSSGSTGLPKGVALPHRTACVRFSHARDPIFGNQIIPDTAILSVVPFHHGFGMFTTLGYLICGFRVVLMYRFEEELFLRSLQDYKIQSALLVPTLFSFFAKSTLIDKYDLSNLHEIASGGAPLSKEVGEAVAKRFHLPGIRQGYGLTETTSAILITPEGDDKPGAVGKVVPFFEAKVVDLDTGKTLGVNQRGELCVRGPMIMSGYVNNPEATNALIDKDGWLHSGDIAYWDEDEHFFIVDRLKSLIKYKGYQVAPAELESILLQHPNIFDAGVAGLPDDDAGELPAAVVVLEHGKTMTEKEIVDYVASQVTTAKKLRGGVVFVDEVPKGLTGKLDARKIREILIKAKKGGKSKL

Chain of Focal adhesion kinase 1 (Homo sapiens) (Q05397 whole entry, looked up): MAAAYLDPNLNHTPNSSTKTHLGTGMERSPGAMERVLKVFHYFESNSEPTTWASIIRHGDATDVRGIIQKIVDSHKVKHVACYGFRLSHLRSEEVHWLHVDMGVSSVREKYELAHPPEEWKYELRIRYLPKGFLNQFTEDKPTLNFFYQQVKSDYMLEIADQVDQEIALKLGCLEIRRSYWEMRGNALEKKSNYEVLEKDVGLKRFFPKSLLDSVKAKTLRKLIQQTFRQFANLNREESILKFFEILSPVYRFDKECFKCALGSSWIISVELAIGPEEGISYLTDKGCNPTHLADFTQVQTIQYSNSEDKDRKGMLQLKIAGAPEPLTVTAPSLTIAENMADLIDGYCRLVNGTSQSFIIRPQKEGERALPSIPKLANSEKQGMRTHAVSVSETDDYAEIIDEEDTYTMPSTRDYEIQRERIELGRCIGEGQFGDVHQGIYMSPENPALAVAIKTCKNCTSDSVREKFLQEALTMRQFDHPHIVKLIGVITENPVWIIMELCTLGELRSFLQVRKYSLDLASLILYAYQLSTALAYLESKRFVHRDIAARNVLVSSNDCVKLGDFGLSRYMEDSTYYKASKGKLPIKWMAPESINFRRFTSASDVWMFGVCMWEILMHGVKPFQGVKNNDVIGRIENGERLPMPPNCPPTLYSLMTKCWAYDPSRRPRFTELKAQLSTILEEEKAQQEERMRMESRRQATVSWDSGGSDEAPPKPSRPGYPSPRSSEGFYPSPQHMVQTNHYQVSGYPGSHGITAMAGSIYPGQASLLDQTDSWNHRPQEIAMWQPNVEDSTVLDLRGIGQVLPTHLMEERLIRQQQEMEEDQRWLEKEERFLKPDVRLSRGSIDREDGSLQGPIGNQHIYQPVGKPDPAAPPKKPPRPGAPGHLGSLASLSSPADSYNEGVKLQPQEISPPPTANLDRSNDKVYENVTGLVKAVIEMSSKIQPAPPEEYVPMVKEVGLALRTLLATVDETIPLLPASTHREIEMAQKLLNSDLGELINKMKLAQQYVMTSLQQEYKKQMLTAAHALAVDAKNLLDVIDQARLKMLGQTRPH
Chain of Follistatin (Homo sapiens) (P19883 whole entry, looked up): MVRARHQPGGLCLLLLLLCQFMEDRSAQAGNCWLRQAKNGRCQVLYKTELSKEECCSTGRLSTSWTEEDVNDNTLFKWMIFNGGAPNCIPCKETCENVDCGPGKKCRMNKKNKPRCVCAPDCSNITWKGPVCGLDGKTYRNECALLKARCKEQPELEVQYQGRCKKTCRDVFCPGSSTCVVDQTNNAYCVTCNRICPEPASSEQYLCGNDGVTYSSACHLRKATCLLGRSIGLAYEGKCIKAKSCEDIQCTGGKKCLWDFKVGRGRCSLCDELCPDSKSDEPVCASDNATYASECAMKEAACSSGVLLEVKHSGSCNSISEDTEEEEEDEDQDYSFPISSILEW
Chain of Albumin (Bos taurus) (P02769 whole entry, looked up): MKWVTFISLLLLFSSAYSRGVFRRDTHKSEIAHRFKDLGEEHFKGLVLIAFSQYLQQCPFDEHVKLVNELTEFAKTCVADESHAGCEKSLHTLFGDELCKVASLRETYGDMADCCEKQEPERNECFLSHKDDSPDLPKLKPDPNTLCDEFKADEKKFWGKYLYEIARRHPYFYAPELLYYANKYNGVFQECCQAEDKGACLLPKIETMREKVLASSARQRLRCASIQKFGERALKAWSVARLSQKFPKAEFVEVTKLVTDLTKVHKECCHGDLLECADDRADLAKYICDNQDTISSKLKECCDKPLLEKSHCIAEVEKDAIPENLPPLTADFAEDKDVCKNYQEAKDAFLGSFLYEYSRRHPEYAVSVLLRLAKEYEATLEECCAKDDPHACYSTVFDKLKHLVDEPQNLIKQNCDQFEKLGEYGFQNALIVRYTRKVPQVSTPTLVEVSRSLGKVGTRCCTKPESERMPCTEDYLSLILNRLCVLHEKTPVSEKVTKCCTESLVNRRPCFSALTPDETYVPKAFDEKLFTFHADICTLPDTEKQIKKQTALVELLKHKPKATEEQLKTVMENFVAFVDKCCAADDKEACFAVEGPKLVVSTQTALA
Chain of Fibroblast growth factor 2 (Homo sapiens) (P09038 whole entry, looked up): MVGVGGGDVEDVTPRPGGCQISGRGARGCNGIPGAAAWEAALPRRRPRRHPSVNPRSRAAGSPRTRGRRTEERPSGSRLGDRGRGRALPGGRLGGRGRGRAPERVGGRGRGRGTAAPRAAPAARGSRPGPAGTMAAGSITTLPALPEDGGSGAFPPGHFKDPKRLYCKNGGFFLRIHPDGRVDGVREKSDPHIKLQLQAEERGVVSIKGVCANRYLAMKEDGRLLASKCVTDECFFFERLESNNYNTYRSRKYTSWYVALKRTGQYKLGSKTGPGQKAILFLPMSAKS
Chain of Concanavalin-A (Canavalia ensiformis) (P02866 whole entry, looked up): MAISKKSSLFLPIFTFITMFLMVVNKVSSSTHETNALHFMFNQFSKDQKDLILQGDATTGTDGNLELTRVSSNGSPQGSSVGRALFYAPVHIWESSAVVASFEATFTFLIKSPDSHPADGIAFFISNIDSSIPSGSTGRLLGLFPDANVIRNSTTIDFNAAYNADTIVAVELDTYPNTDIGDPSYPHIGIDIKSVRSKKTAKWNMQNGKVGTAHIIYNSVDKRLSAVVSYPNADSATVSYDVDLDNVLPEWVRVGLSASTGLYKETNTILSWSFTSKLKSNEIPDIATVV

Structure (SMILES) | composite z-score (Albumin (Bos taurus)) | composite Z-score [1] | composite z-score [2] | composite z-score [3] | composite z-score [4] | composite z-score [5] | composite z-score [6] | composite z-score (Sam68 (KHDRBS1)) | composite z-score [7] | composite z-score [8] | composite z-score [9] | composite z-score [10] | composite z-score [11] | composite z-score [12] | composite z-score [13] | composite z-score [14] | z-score [15] | composite z-score (Lefty1) | composite z-score [16] | z-score [17]
CN(C)C(=O)[C@@]1(CCS(=O)(=O)c2ccccc2)COC(c2ccc(OCCCO)cc2)=N1 | 0.401 | 0.319 (inactive) | 0.125 | -0.0406 | 0.813 | 2.28 | 0.441 | 0.203 | -0.466 | 0.469 | 1.45 | 1.24 | 0.119 | 0.993 | 0.66 | -0.0861 | -0.572 | -0.589 | 0.93 | -0.446 (inactive)
C=CC[C@]1(C(=O)NCCCOC)N=C(c2ccc(OCCCO)cc2)O[C@H]1c1ccccc1CN=[N+]=[N-] | 0.782 | 0.571 (inactive) | 0.119 | -0.0013 | 0.748 | 2.59 | 0.298 | 1.14 | -0.257 | 0.983 | 2.44 | 1.23 | 0.932 | 1 | 1.14 | 0.564 | 2.04 | -0.0763 | 0.934 | -0.529 (inactive)
CNS(=O)(=O)c1ccc(C)cc1 | -0.189 | 0.348 (inactive) | -0.185 | -0.0761 | -0.0894 | 0.284 | 0.291 | 0.667 | 1.07 | 0.613 | -0.0728 | 0.668 | -0.163 | -0.212 | 0.884 | 0.917 | 1.55 | 0.39 | 0.0044 | -1.2 (inactive)
C=C[C@@H](COC(=O)OC(C)(C)C)N(Cc1ccc(OC)cc1)S(=O)(=O)c1ccc(Br)cc1 | -0.0125 | 0.342 (inactive) | 0.185 | -0.154 | -0.0303 | 0.456 | -0.024 | 0.828 | 0.708 | 0.802 | 1.03 | 1.11 | 0.43 | 0.731 | 0.844 | 0.683 | 3.28 | 0.9 | 0.285 | -0.694 (inactive)
C=CCN1C(=O)[C@@]2(Cc3ccccc31)N=C(c1ccc(OCCCO)cc1)O[C@H]2c1ccccc1 | -0.519 | 0.302 (inactive) | 0.307 | 0.125 | 0.401 | 2.8 | 0.843 | 1.17 | 0.885 | 1.17 | 2.49 | 1.19 | 1.02 | 0.039 | 1.35 | 0.988 | 1.1 | 0.368 | 0.495 | -2.65 (inactive)
C[C@@]1([C@@H](NC(=O)c2ccc(-c3ccccc3)cc2)c2ccc(Cl)cc2)C[C@H]1C1CCCCC1 | 0.688 | -0.286 (inactive) | 0.305 | -0.0527 | 0.302 | 2.21 | 0.0789 | 1.29 | -0.564 | 1.01 | 2.1 | 1.15 | 0.473 | 0.869 | 0.663 | -0.246 | 0.532 | 0.112 | 0.695 | 0.321 (inactive)
COC(=O)C(CC#Cc1ccc2c(c1)[C@]1(C(=O)N2)[C@H](c2ccc(OCCO)cc2)N2[C@H](c3ccccc3)[C@H](c3ccccc3)OC(=O)[C@H]2[C@@H]1C(=O)N1CCc2cc(OC)c(OC)cc2C1)C(=O)OC | 0.863 | -0.527 (inactive) | 0.407 | -0.0326 | 0.542 | 2.04 | 0.397 | 1.31 | 0.547 | 1.15 | 0.857 | 1.2 | 0.343 | 1 | 1.41 | 1.57 | -1.26 | 1.36 | 0.423 | -0.465 (inactive)
CCCC[C@@H]1C[C@H]1[C@@H](NC(=O)c1ccccc1)c1ccc(C(=O)OC)cc1 | -0.108 | 0.953 (inactive) | -0.048 | 0.0203 | 0.287 | 0.157 | -0.156 | -0.316 | -1.26 | -0.364 | -0.248 | -0.429 | 0.0213 | 0.0563 | -0.676 | -1.67 | 0.348 | -0.684 | -0.113 | -0.438 (inactive)
